High-throughput results as filed in PubChem.
In the library only some 8% were active in any assay of this set; here they are far more common.
KB-3-1 cytotox – KB-3-1 parental cell cytotoxicity. KB-3-1 viability, CellTiter-Glo ATP luminescence, 72 h. Potency, µM (series often up to 46.1 µM), most hits filed as cytotoxic. hit rate 1.4% among 400,000. AID 1347075; also: % is scaled to controls: 0 for no effect and ±100 for the full control effect; nearly all actives have a fitted effect of over 60% in size
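Cytotoxicity in the drug-sensitive parental line KB-3-1 was scored as loss of CellTiter-Glo luminescence following 72 h incubation with compound. Values come from curve fitting of normalized concentration-response data.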
HT1080NT lethal – kills 2HG-producing HT-1080-NT fibrosarcoma cells. Potency, µM (series often up to 46.1 µM), for the others: at the top dose activity, negative = less viability, hits mostly cytotoxic. hit rate 1.6% among 360,000. HT-1080-NT fibrosarcoma viability, CellTiter-Glo ATP luminescence, 48 h;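 also: NT is the 2HG producing partner of a matched IDH1 knockdown line; 0% = DMSO-treated cells and -100% = media-only wells without cells; nearly all actives have a fitted effect of over 55% in size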
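Viability of the 2HG-overproducing fibrosarcoma line after 48 hours of compound exposure at 37 degrees C was determined by luminescence with CellTiter-Glo, and concentration-effect curves were then fitted and categorized.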
KB-V1 MDR tox – KB-V1 MDR subline cytotoxicity; KB-V1 MDR cells viability, CellTiter-Glo, 72 h; Potency, µM (doses to about 46.1 µM), usual class: cytotoxic; hit rate 3.4% among 400,000; AID 1347076; also: % is scaled to controls: 0 for no effect and ±100 for the full control effect; nearly all actives have a fitted effect of over 60% in size
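Cytotoxicity via CellTiter-Glo luminescence after 72 h compound exposure at 37 degrees C. Cells: drug-selected KB-V1 line, DMEM phenol-red free plus 10% FBS. Compounds tested at multiple concentrations; normalized data fitted to concentration-effect curves.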
SW480 rerep – DNA re-replication induction in SW480 cells; hit rate 1.8% among 340,000; Potency, µM (doses to about 46.1 µM), for the others: at the top dose re-replication activation, usual class: activators; SW480 DNA re-replication, Hoechst DNA content imaging, 48 h; AID 624297; also: % of control where 0% means no effect; nearly all actives have a fitted effect of over 55% in size
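Readout is total intensity of Hoechst-stained nuclei, excited at 405 nm and collected at 500-530 nm. Compound treatment lasted 48 hr at 37 C in 5% CO2 before staining.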
MCF10A rerep – induces DNA re-replication in MCF 10a normal breast cells; hit rate 2.9% among 350,000; AID 624296; MCF 10A DNA re-replication, Hoechst nuclear intensity, 48 h; Potency, µM (doses to about 46.1 µM), for the others: top-dose activity, positive = re-replication, usual class: activators; also: % of control where 0% means no effect; nearly all actives have a fitted effect of over 50% in size
HT1080 IDH1KD tx – HT-1080 IDH1 knockdown cell toxicity (counter line). HT-1080 IDH1 knockdown viability, ATP luminescence, 48 h. Potency, µM (series often up to 46.1 µM), inactives show at the top dose activity, negative = toxicity, actives largely listed as cytotoxic. hit rate 2% among 360,000;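 also: 0% = DMSO wells and -100% = cell-free medium wells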
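Using the IDH1-knockdown HT-1080 line run in the same batch and compound series as the NT line, viability after 48 h at 37 °C was determined by CellTiter-Glo luminescence and expressed as % activity.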
Starred values were filed as active, the others as inactive; i = inactive; ? = inconclusive; . = not tested or not shown; [ ] = remark or other dose. Calls follow the shape of the dose curve; as a rule, active = well fitted curve in the direction sought with a large enough effect; inconclusive = small, poorly fitted or top-dose-only effect, or another doubt; inactive = no such curve, though single readings can be large; an effect the other way counts as inactive or inconclusive. Potency is read from the fitted curve at half-maximal effect.

SMILES	KB-3-1 cytotox	HT1080NT lethal	KB-V1 MDR tox	SW480 rerep	MCF10A rerep	HT1080 IDH1KD tx
CCOC(=O)c1c(-c2ccc(OC)cc2)nc2nonc2c1N	?	-3%	13µM*	-12%	-5%	4%
CCn1c2ccccc2c2nnc(SCC(=O)N(C)C3CCS(=O)(=O)C3)nc21 (configuration not stated)	i	10%	i	1%	7%	13%
CC(=NC(C)C)C1=C(O)C(C)OC1=O (configuration not stated)	i	16%	i	-3%	0%	10%
N#Cc1cnn2c(N)c(-c3ccc(Cl)cc3)cnc12	?	?	4.1µM*	?	-20%	-10%
CCCCNC(=O)CSc1nc2cc(OC)c(OC)cc2c(=O)n1Cc1ccc(OC)cc1	i	11%	2.1µM*	-5%	6%	15%
C[C@@H](CN=[N+]=[N-])CN1CC[C@H](NC(=O)OCc2ccccc2)CCC1=O	i	10%	i	-34%	2%	5%
Cc1ccc(N/N=C/c2cccnc2)cc1	?	?	21µM*	0%	?	8.2µM*
O=C(O)c1cn(-c2ccccc2)nc1-c1ccc(F)cc1	i	10%	i	106%	13µM*	20%
Cc1ccc(CSc2nc3ccccc3cc2C=O)cc1	8.2µM*	5.8µM*	?	2.6µM*	21µM*	6.5µM*
O=C(NCC(c1ccco1)N1CCCCC1)c1cccc(NS(=O)(=O)c2ccc(Br)cc2)c1 (configuration not stated)	i	-13%	?	4%	18µM*	-17%
COc1ccc(C(=O)N/N=C/c2c(C)nn(-c3ccccc3)c2OC)cc1	i	-20%	i	2%	?	-21%
COCCNc1nc2c(c(=O)n(C)c(=O)n2C)n1CCCc1ccccc1	i	1%	16µM*	.	.	-1%
CN(C)c1cccc(C(=O)Nc2nc3ccc(S(=O)(=O)N4CCCC4)cc3s2)c1	10µM*	.	21µM*	.	.	.
Cc1ccc(NC(=O)CSc2nc3ccccc3c3nc(CCc4c(C)n[nH]c4C)nn23)cc1F	i	-28%	i	10µM*	3.7µM*	7.9µM*
N#CCC(=O)Nc1ccc(C(=O)OCc2ccccc2Oc2ccccc2)cc1	i	-6%	?	?	21µM*	?
N#C/C(=N/Nc1ccc(OC(F)(F)F)cc1)C(N)=S	?	23µM*	?	-8%	?	16µM*
CCOC(=O)C1=C(N)Oc2cc(O)ccc2C1c1cccc(Cl)c1 (configuration not stated)	?	9.2µM*	?	?	5.8µM*	7.3µM*
CCOC(=O)c1c(NC(=O)CSc2nc3c(c(=O)n(C)c(=O)n3C)n2CC)sc(C)c1C	i	18%	9.2µM*	-1%	18%	-3%
CCn1c(=O)n(CC)c2cc(NS(=O)(=O)c3ccccc3)ccc21	?	0%	i	3%	8%	2%
COc1ccc(CNC(=O)/C=C/C(=O)O)cc1OC	i	5%	i	-5%	-4%	4%
CCOC(=O)c1sc(NC(=O)c2cc3nc(-c4ccc(Br)cc4)cc(C(F)(F)F)n3n2)c(C(=O)OCC)c1C	?	.	i	.	.	.
O=C(CCCN1C(=O)S/C(=C\C=C\c2ccccc2)C1=O)Nc1ccc(O)cc1	i	?	i	?	12µM*	21µM*
Cn1cc(C(=O)N/N=C/c2ccc(Br)c([N+](=O)[O-])c2)c2ccccc21	16µM*	14%	i	?	-10%	-2%
O=C(Nc1cccc(NC(=O)c2ccco2)c1)c1ccccc1	i	-7%	i	-8%	3%	1%
CCC(C)[C@H](NC(=O)NCc1ccc(Cl)cc1)C(=O)O (some centres not stated)	i	2%	?	-14%	-2%	-7%
SMILES	KB-3-1 cytotox	HT1080NT lethal	KB-V1 MDR tox	SW480 rerep	MCF10A rerep	HT1080 IDH1KD tx
Nc1c2c(nc3ccccc13)N(C1CCCCC1)CC2	i	?	?	?	13µM*	-28%
CCOc1ccccc1N1CCN(Cc2ccc(OC)c(OC)c2)CC1	i	-11%	16µM*	-7%	-3%	-13%
CCNc1nc(NCC)nc(N/N=C/c2cc(OC)c(OC)c(OC)c2)n1	i	-11%	i	-22%	-4%	-3%
CCOCCCn1c(=S)[nH]c2cc(C(=O)NCC(OC)OC)ccc2c1=O	i	-1%	i	-21%	2%	1%
CCOC(=O)[C@H]1[C@H]2COc3ccc(OC)cc3[C@@H]2N2C(=O)c3ccccc3NC(=O)[C@@]12C	i	24%	i	10%	?	15%
Cc1ccc(S(=O)(=O)ON2C(=O)c3ccccc3C2=O)c(C)c1	i	?	i	?	13µM*	?
Cc1cc2c(c(C)c1CCO[C@@H]1O[C@H](CO)[C@@H](O)[C@H](O)[C@H]1O)C(=O)[C@@H](C)[C@@H]2O	?	-1%	i	-2%	18µM*	8%
S=C(Nc1ccccc1)Nc1ccc(Cl)cn1	i	20%	i	-3%	-5%	-21%
O=C(CCCN1CCC(O)(c2ccc(Br)cc2)CC1)c1ccc(F)cc1	i	.	?	27%	12%	.
Cc1cccc(C)c1NC(=O)CCCN1C(=O)C(c2ccccc2)Oc2cccnc21 (configuration not stated)	i	-2%	i	-18%	-2%	-2%
CN(C)CCOc1ccc(C(C)(C)c2ccccc2)cc1	i	17%	i	2%	13%	15%
CC(=O)Nc1ccc(-c2sc(Nc3ccccc3)n[n+]2C)cc1	i	14%	i	-8%	-7%	12%
CN(C)S(=O)(=O)c1cccc(NC(=S)Nc2cccc3cnccc23)c1	?	-18%	i	?	21µM*	-26%
COc1ccc(CCNc2ncnc3c2oc2ccccc23)cc1OC	9.2µM*	7.9µM*	2.6µM*	-4%	5%	-17%
c1ccc(-c2nc(N3CCOCC3)cc(N3CCOCC3)n2)cc1	i	-10%	i	-1%	5%	-4%
CCNc1nc(NCC)nc(N/N=C/c2ccc([N+](=O)[O-])o2)n1	?	-7%	21µM*	?	10%	-11%
COc1ccc(NC(=O)C(Sc2nnc(-c3ccncc3)n2-c2ccccc2C)c2ccccc2)cc1Cl (configuration not stated)	?	-15%	?	-6%	-7%	-24%
O=C(C1CCCCC1)N1CCC2CC1c1cc(N3CCCCC3)ccc12 (configuration not stated)	i	1%	i	.	.	3%
